# Hit rate of the full screen: of about 50,000 compounds, about 800 (1.6%) showed an effect of 50% or more. What follows is part of a selection rich in strong results, with near analogues and random picks from the rest.
# Target: Bcl-2-like protein 10 (Homo sapiens) (UniProt Q9HD36)
# Assay: TR3 peptide-Bcl-B binding displacers, biochemical primary FP assay, phenotype converters (AID 1240);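 further: 0% = Bcl-B with tracer peptide and DMSO and 100% = tracer peptide lacking Bcl-B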
# Details: GST-Bcl-B / FITC-TR3 peptide fluorescence polarization; stronger effect = higher value; compound at 3.75 mg/L
# Sequence of Bcl-2-like protein 10 (Homo sapiens) (Q9HD36 whole entry, looked up): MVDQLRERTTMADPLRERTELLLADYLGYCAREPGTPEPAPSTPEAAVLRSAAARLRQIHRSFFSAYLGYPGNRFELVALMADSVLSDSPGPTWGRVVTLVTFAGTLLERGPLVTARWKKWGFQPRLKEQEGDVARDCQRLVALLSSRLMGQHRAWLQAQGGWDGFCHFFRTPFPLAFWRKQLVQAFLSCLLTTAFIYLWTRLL
row,SMILES,displacement [%]
1,Cc1cccc(N2C(=O)/C(=C/c3ccco3)SC2=S)c1C,1.9
2,O=C(NCc1cccnc1)c1cccc(S(=O)(=O)N2CCCCC2)c1,2.2
3,COc1ccc(OC)c(NC(=O)CN(c2cc(Cl)cc(Cl)c2)S(C)(=O)=O)c1,-2.6
4,CC1(C)CC(NC(=O)c2ccccc2F)CC(C)(C)N1,-12.3
5,O=C1C(Nc2ccccc2)=CC(c2cccc(F)c2)N1c1ccccc1 (configuration not stated),14.1
6,O=C(N/N=C/c1ccc(O)cc1)c1cc(C2CC2)[nH]n1,-10.1
7,COC(=O)c1ccc(-n2c(C)cc(/C=C3\C(=O)NC(=O)N(c4ccc(OC)cc4)C3=O)c2C)cc1,115
8,O=c1nc(/C=C/c2cc3c(cc2[N+](=O)[O-])OCO3)cc(C(F)(F)F)[nH]1,30.4
9,Cc1ccc(-c2csc(N)c2C(=O)OC(C)C)cc1,-1.9
10,CCOc1cc(/C=C2/SC(=S)N(C)C2=O)ccc1OC(=O)c1ccc(C)cc1,62.3
11,COc1ccc(N2C(=O)c3cccc4c(N5CCNCC5)ccc(c34)C2=O)cc1,37.2
12,Cc1cc(Cl)ccc1NC(=O)C(=O)N/N=C/c1ccccc1F,4.5
13,N#C/C(=C\c1cn(CC(=O)Nc2ccccc2)c2ccccc12)C(=O)NCc1ccccc1,61.2
14,COc1ccc(N2C(=O)NC(=O)/C(=C/c3ccc(-c4ccc([N+](=O)[O-])cc4)o3)C2=O)cc1,46.2
15,O=C1NC(=Nc2ccc(Br)cc2)S/C1=C\c1ccc(O)cc1,10
16,COC(=O)Cn1cc(/C=C2\C(=O)NC(=O)N(c3cccc(F)c3)C2=O)c2ccccc21,35.8
17,O=C1c2ccccc2C(=O)c2c1cc(Cl)cc2N1CCCCC1,2.8
18,Clc1ccccc1-c1nnc(-c2ccc(-c3ccccc3)cc2)o1,5.2
19,O/N=C\c1ccc(-c2ccc(Cl)c(Cl)c2)o1,-7.3
20,O=C(c1ccccc1)N1CCCC2CCCCC21 (configuration not stated),1.6
21,O=S(=O)(c1ccc2ccccc2c1)N(CC(O)CN1CCOCC1)c1ccccc1 (configuration not stated),-0.7
22,O=S(=O)(NC(c1cccs1)C(Cl)(Cl)Cl)c1ccc(Cl)cc1 (configuration not stated),7
23,COc1cccc(OCCn2cc(C=C3C(=O)NC(=O)NC3=O)c3ccccc32)c1,15.2

row,SMILES,displacement [%]
1,CCOc1ccc(C(=O)Nc2ccc([N+](=O)[O-])cc2)cc1Cl,-9.7
2,COc1cc(/C=C2\C=C(c3ccc(C)cc3)OC2=O)ccc1OC(C)=O,59.2
3,CCOC(=O)c1c(NC(=O)c2ccc(OC(C)C)c(OCC)c2)sc2ccccc12,80
4,O=C(Nc1nc(-c2ccc(F)cc2)cs1)c1ccccc1[N+](=O)[O-],8.9
5,Cc1ccc2nsnc2c1NC(=O)c1ccc(-c2cccc([N+](=O)[O-])c2)o1,105
6,Cc1c(Cl)cccc1NC1C=CS(=O)(=O)C1 (configuration not stated),14
7,O=C(Nc1nc2ccc(Br)cc2s1)c1cccs1,-3.7
8,Cc1cc(N2C(=O)NC(=O)/C(=C\c3cn(C)c4ccccc34)C2=O)ccc1Br,126
9,O=C(Nc1ccccc1)Nc1nnc(SCc2ccc(F)cc2)s1,13.5
10,Cc1cc(/C=C2\C(=O)NC(=O)N(c3ccc4c(c3)OCO4)C2=O)c(C)n1-c1cccc([N+](=O)[O-])c1,52.7
11,Cc1ccccc1-c1cc(C(=O)N2CCOCC2)c2ccccc2n1,4
12,CCOC(=O)C1=C(O)/C(=C/c2cc(OC)c(OC)c(OC)c2)SC1=Nc1ccc(C)cc1,-5.5
13,Oc1ccccc1C=Nc1ccc2c(c1)ncn2CCn1cnc2cc(N=Cc3ccccc3O)ccc21,115
14,COn1c(=O)c(-c2ccccc2)[n+]([O-])c2ccccc21,15.9
15,COc1ccc(-n2nnnc2C(=Cc2ccc(N(C)C)cc2)c2nnnn2-c2ccc(OC)cc2)cc1,157
16,Cc1cccn2c(=O)c(/C=N/NC(=O)c3ccccc3O)c(N3CCCCC3)nc12,130
17,CC1=NN(c2cccc(Cl)c2)C(=O)/C1=C/C=C/c1cccc([N+](=O)[O-])c1,13.6
18,CN(C)/C=C/C=C/C(=O)c1ccc(/C=C/C=C/N(C)C)o1,36.1
19,O=c1oc2cc(O)c([N+](=O)[O-])cc2cc1-c1csc(-c2ccc(Cl)cc2)n1,-11.3
20,O=[N+]([O-])c1ccccc1/C=N/N1CCN(Cc2ccc(Cl)cc2)CC1,-1.7
21,Oc1ccc(Br)cc1CN1CCN(Cc2c[nH]c3ccccc23)CC1,-2.7
22,O=C(c1ccccc1)N1CCN(c2nc(-c3ccccc3)c3cc(Cl)ccc3n2)CC1,10.6
23,COc1cc(C=C2C(=O)c3ccccc3C2=O)ccc1OCc1ccc(F)cc1,88.7

row,SMILES,displacement [%]
1,Cc1ccc(C)c(N2C(=O)C3C4C=CC(C4=C4CCCC4)C3C2=O)c1 (configuration not stated),3.8
2,COc1cc(OC)c(OC)cc1CN1CCN(Cc2cc(OC)c(OC)cc2Br)CC1,1.2
3,O=C(c1ccc(N2CCN(C(=O)c3ccc(F)cc3F)CC2)cc1)c1cccc(F)c1,72.1
4,Cc1ccccc1NC(=O)c1cc(-c2ccccc2)nc2c(Cl)cccc12,-13.6
5,COc1ccc(N2C(=O)NC(=O)/C(=C\c3cc(C)n(-c4ccc(N5CCOCC5)cc4)c3C)C2=O)cc1,15.9
6,CC1(C)CC(=O)C2=C(C1)c1c(ccc3ccccc13)NC2c1cccs1 (configuration not stated),7.2
7,O=C1NC(=O)N(c2ccccc2F)C(=O)/C1=C/c1ccc(I)o1,34.5
8,CCOc1ccc(C(=O)Nc2ccc3oc(-c4ccccc4Br)nc3c2)cc1,14
9,O=c1oc2ccc(Br)cc2cc1-c1nc(-c2ccc([N+](=O)[O-])cc2)cs1,-7.2
10,Cn1c2c(c(=O)n(C)c1=O)C(c1ccc(Br)cc1)C1=C(N2)c2ccccc2C1=O (configuration not stated),-10.4
11,COc1cccc(CN2CCN(C(=O)c3ccccc3OC)CC2)c1,-15.8
12,COc1ccc(CCN2C(=O)C3C4c5ccccc5C(C)(c5ccccc54)C3C2=O)cc1OC (configuration not stated),-1.3
13,CC(=O)C1=C(Nc2ccc(Br)cc2)CC(C)(O)C(C(C)=O)C1c1ccc(C)cc1 (configuration not stated),-4.9
14,COc1ccccc1C(=O)N1CCN(c2nc3ccc([N+](=O)[O-])cc3s2)CC1,-14
15,CN(C)c1ccc(N/C(N)=N/c2nc(C(F)(F)F)cc(=O)[nH]2)cc1,-5.8
16,COC(=O)c1cc(C(=O)N2CCCC2)cc([N+](=O)[O-])c1,12.7
17,O=C1S/C(=C\c2ccc(Br)cc2)C(=O)N1c1ccc(Cl)cc1,-3.3
18,COc1ccc(/C=C2\SC(=Nc3ccc(O)cc3)NC2=O)cc1OC,-6.3
19,COCCNC(=O)c1nn2c(C(F)(F)F)cc(-c3ccc(OC)c(OC)c3)nc2c1Cl,155
20,CC(NC(=O)COc1ccc(C=C2C(=O)NC(=O)NC2=O)cc1)c1ccccc1 (configuration not stated),7.3
21,O=C(CSc1nnnn1-c1ccccc1)Nc1ccccc1[N+](=O)[O-],1.7
22,COc1ccc(NC(=O)c2cnccn2)cc1,105
23,NS(=O)(=O)c1cccc(NC(=O)c2cccs2)c1,1.4

row,SMILES,displacement [%]
1,Cc1cccc(CN2CCN(Cc3ccncc3)CC2)c1,-1.1
2,COc1ccc(C(=O)N2CCN(c3cccc(C)c3C)CC2)cc1OC,2.4
3,COc1ccc(NC(=O)C2=C(C)NC(=O)NC2c2cccc(OC)c2)cc1 (configuration not stated),-15.9
4,COc1ccccc1OCCOc1ccc(/C=C2/C(=O)NC(=O)N(c3ccccc3C)C2=O)cc1OC,76.2
5,CCOC(=O)c1c(NC(=O)c2ccc(Cl)cc2)sc(C(=O)Nc2ccccc2OCC)c1C,3.5
6,CC1=C(C(=O)Nc2ccccc2)C(c2ccccc2Br)NC(=S)N1 (configuration not stated),-1.9
7,O=C(Nc1ccc(-c2nc3ccccc3s2)c(O)c1)c1ccc(-c2cccc([N+](=O)[O-])c2)o1,6.1
8,Cc1ccccc1C(=O)O/N=C(\N)c1cccc([N+](=O)[O-])c1,-7.1
9,CC(=O)NC1=NC(=O)/C(=C\c2sccc2C)S1,98.2
10,CCOc1ccc(N2C(=O)S/C(=C\c3ccco3)C2=O)cc1,92.2
11,Cc1cc(C)c(NC(=O)c2ccccc2[N+](=O)[O-])c(C)c1,13.5
12,O=C(NCc1ccccn1)C(=O)Nc1ccccc1F,-20.9
13,Cn1c(=O)c(N)c2c3c(cccc31)C(=O)c1ccccc1-2,154
14,COC(=O)COc1ccc(/C=C2\C(=O)NC(=O)N(C)C2=O)cc1OC,-18.2
15,COc1ccc(-c2noc(-c3ccc(C)c([N+](=O)[O-])c3)n2)cc1OC,54.4
16,O=c1c2ccccc2nc(/C=C/c2c[nH]c3ccccc23)n1-c1ccc([N+](=O)[O-])cc1,-62.9
17,COC1=C(c2ccccc2)C(=O)c2ccccc2C1=O,-8.5
18,Cc1ccsc1/C=C(\C#N)c1nc(-c2ccc3c(c2)OCO3)cs1,-27
19,COc1ccc(C(=O)N2CCN(Cc3cccc4ccccc34)CC2)cc1OC,-5.2
20,O=c1c2ccccc2nc(/C=C\c2ccccc2O)n1-c1cccc2ccccc12,-6.6
21,O=C(COc1ccc([N+](=O)[O-])cc1)NNC(=O)c1ccccc1Cl,11.6
22,O=C1NN(c2ccccc2)C(=O)/C1=C\C=C\c1ccccc1,30.9
23,Cc1ccc(NC(=O)c2cc3cc([N+](=O)[O-])ccc3oc2=O)cc1,13.5

row,SMILES,displacement [%]
1,CC(=O)NC1=NC(=O)/C(=C\c2ccc(-c3ccc(Cl)c(C(=O)O)c3)o2)S1,-115
2,O=C(NCCO)/C(=C/c1cccc([N+](=O)[O-])c1)NC(=O)c1cccs1,0
3,COc1cc([N+](=O)[O-])ccc1-c1ccc(/C=C(/C#N)C(=O)Nc2cccc(Br)c2)o1,92.4
4,C/C(=N/NC(=O)COc1ccc(C)cc1)c1ccc([N+](=O)[O-])cc1,1.6
5,COc1ccccc1/C=C1\SC(=S)N(c2c(C)n(C)n(-c3ccccc3)c2=O)C1=O,1.2
6,CC1CCc2c(sc(NC(=O)/C=C/c3ccc4c(c3)OCO4)c2C(N)=O)C1 (configuration not stated),144
7,O=C(COc1ccc(Cl)cc1)Nc1ccc2c(c1)Cc1ccccc1-2,5.4
8,CCOC(=O)C1=C(C)N=c2s/c(=C\c3ccc(OC)cc3)c(=O)n2C1c1ccc(OC)cc1 (configuration not stated),-5.7
9,COc1ccc(/C=C2/SC(=S)N(Cc3ccccc3)C2=O)cc1OC,16.1
10,Cc1cccc(NC(=O)CN(c2cccc(Cl)c2)S(C)(=O)=O)c1,3.9
11,CCOc1ccc(N2C(=O)S/C(=C\c3ccccc3OC)C2=O)cc1,32.7
12,COc1ccc(S(=O)(=O)N(Cc2ccccc2)c2ccccc2C(=O)N2CCOCC2)cc1,-1.1
13,O=C1c2cccc3c(N4CCNCC4)ccc(c23)C(=O)N1c1ccc(Cl)cc1,101
14,CCOc1ccc(Cc2c(C)nc3c(C)cccc3c2Cl)cc1,-5.7
15,NS(=O)(=O)c1ccc(NC(=O)COc2ccc3ccccc3c2)cc1,3
16,CCOC(=O)CSc1nnc2c3ccccc3n(CC)c2n1,-10.4
17,CNCCOc1nc(-c2ccccc2)cc(-c2ccccc2)n1,-7.8
18,CN(C)c1ccc(/C=N/NC(=O)c2ccc(CN3CCOCC3)cc2)cc1Br,6.3
19,CC(=O)c1c(C(=O)O)cccc1C(=O)O,4.4
20,Cc1ccc(NC(=S)NC(=O)c2ccccc2)cc1Br,9

# Reference: PubChem BioAssay AID1240 (Sanford-Burnham Center for Chemical Genomics, 2008)
